In PubChem BioAssay:
The source made the active and inactive calls.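 How the source made its calls, unless noted: active means inhibition of the reporter signal at or above 50%; inactive means inhibition below 50%.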

Assay: blockers of RIG-like receptor reporter activation – cell-based, Sendai virus stimulus, luciferase, 10K MLSCN set, TLR/RLR signaling modifier project, primary screen (AID 602276;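 active means inhibition at or above 50% at 10 µM; inactive means inhibition below 50%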;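 further: firefly luciferase from ISG56 promoter only with Renilla not read in this screen; 0% = Sendai virus plus DMSO and 100% = medium plus DMSO without virus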)
Settings: HEK293 RL24 IRF3 luciferase reporter, at 10 µM, stronger effect = higher value

inhibition, inactive:
Cn1c(C(=O)OCC(=O)NCC2CCCO2)cc2sccc21 (stereo unspecified) 13.3%
Nn1c(SCc2csc(-c3ccccc3)n2)nnc1-c1cccs1 31%
CCOC(=O)Nc1ccc(NS(=O)(=O)c2ccc(C)cc2)cc1 1.72%
COC(=O)CN1C(=O)CC(C)(C)S(=O)c2ccccc21 (stereo unspecified) 4.76%
Cn1c(Cc2ccccc2)nnc1SCC(=O)c1ccc(Br)s1 6.15%
CC(=O)Nc1ccc(S(=O)(=O)Nc2nc3c(s2)CCCC3)cc1 5.19%
COc1cccc(-c2nnn(CC(=O)O)n2)c1 6.2%
CCN(CC(=O)Nc1ccc(S(N)(=O)=O)cc1)S(=O)(=O)c1cc(C)ccc1OC -18.9%
CC(=O)c1c(C)[nH]c(C(=O)N2CCN(C(=O)c3ccco3)CC2)c1C -22.5%
COCCCn1nnnc1SCC(=O)Nc1nc(C)c(C)s1 2.9%
CC(C)Cc1nc2oc3c(N4CCN(CCO)CC4)ncnc3c2c2c1CCCC2 -8.86%
Brc1ccc(-c2csc(/N=C/N3CCOCC3)n2)cc1 -73.1%
N#CCCN(C(=O)Nc1ccc(Cl)cc1)c1ccccc1 -5.26%
O=C(NC1CCCC1)C(c1cccs1)N(Cc1ccco1)C(=O)Cn1nnc(-c2cccs2)n1 (stereo unspecified) 20.2%
CNC(=O)c1ccsc1NC(=O)c1ccccc1 -11.3%
Cc1ccccc1C(=O)NC1CCN(Cc2nnnn2CCc2ccccc2)CC1 5.02%
CCOC(=O)CCc1c(C)nc2cc(-c3ccc(F)cc3)[nH]n2c1=O -3.01%
O=C(CCNS(=O)(=O)c1cccc2nsnc12)Nc1ccc2c(c1)OCCO2 19.3%
Cn1c(CCNC(=O)c2ccco2)nc2cc(NC(=O)C3CCCCC3)ccc21 6.27%
Cc1ccc(OCCC(=O)OCC(=O)C(C)(C)C)cc1 12.7%
O=C(O)c1ccc2c(c1)C(=O)N(c1ccc(Cl)cn1)C2=O 10.9%
COc1cccc(/C=N/n2c(-c3ccco3)nc3ccccc3c2=O)c1 -12.1%

Assay: TLR3 IRF3 reporter activation blockers – cell-based, poly I:C stimulus, luciferase, 10K MLSCN set, primary screen (AID 602277)
Settings: HEK293-TLR3 RL24 IRF3 luciferase reporter, at 10 µM, stronger effect = higher value

inhibition, inactive:
COc1ccc(-c2cc3c(=O)n(CC(=O)NC4CCN(Cc5ccccc5)CC4)ncn3n2)cc1 -13.3%
Cc1c(C(=O)OC2CCCCC2)[nH]c2c1C(=O)CC(C)(C)C2 -13.3%
CC(CCc1ccccc1)NCc1ccncc1 (stereo unspecified) 23.5%
COCCN(CCOC)S(=O)(=O)c1ccc(C(=O)Nc2nnc(C3CC3)o2)cc1 24.5%
Cc1sc2ncn3ncnc3c2c1C -56.2%
CSc1nc2ccc(Nc3nc(N4CCOCC4)nc(N4CCOCC4)n3)cc2s1 -49.5%
Cc1cc(C(N)=O)c2cc(Br)ccc2n1 32.5%
COc1ccc(-c2ccc(-c3noc(-c4cccs4)n3)c(OC)n2)cc1 -86.9%
O=C1CCCc2c1cc(C(=O)NCCCN1CCOCC1)c(=O)n2-c1ccc(Cl)cc1 45.8%
Cc1ccc(-n2ncc3c(=O)[nH]c(SC(C)C)nc32)cc1 21.6%
Cc1ccccc1N1C(N)=NC(N)=NC1(C)C 5.9%
CCCc1nnc(SCC(=O)N2CCOCC2)n1Cc1ccco1 22.7%
CC1CCN(CCn2c(=S)[nH]c3ncccc3c2=O)CC1 26.9%
CCOc1ccc(-c2nnn(CC(=O)N3CCN(c4ccc(F)cc4)CC3)n2)cc1OCC 14%
O=C1CCCCCN1CSc1nc2ccccc2s1 27.7%
S=c1[nH]nc(Cc2ccccc2)n1-c1ccccc1 20.2%
O=C(NCc1cccnc1)C1c2ccccc2C(=O)N1Cc1ccco1 (stereo unspecified) 11%
Cn1c(C(=O)OCC(=O)NCC2CCCO2)cc2sccc21 (stereo unspecified) 13.1%
Nn1c(SCc2csc(-c3ccccc3)n2)nnc1-c1cccs1 30.9%
CCOC(=O)Nc1ccc(NS(=O)(=O)c2ccc(C)cc2)cc1 9.39%
COC(=O)CN1C(=O)CC(C)(C)S(=O)c2ccccc21 (stereo unspecified) 22.2%
Cn1c(Cc2ccccc2)nnc1SCC(=O)c1ccc(Br)s1 10.8%
CC(=O)Nc1ccc(S(=O)(=O)Nc2nc3c(s2)CCCC3)cc1 -2.08%
COc1cccc(-c2nnn(CC(=O)O)n2)c1 43.8%
CCN(CC(=O)Nc1ccc(S(N)(=O)=O)cc1)S(=O)(=O)c1cc(C)ccc1OC 19.6%
CC(=O)c1c(C)[nH]c(C(=O)N2CCN(C(=O)c3ccco3)CC2)c1C 10.9%
COCCCn1nnnc1SCC(=O)Nc1nc(C)c(C)s1 9.02%
CC(C)Cc1nc2oc3c(N4CCN(CCO)CC4)ncnc3c2c2c1CCCC2 31.2%
Brc1ccc(-c2csc(/N=C/N3CCOCC3)n2)cc1 -171%
N#CCCN(C(=O)Nc1ccc(Cl)cc1)c1ccccc1 -52.7%
O=C(NC1CCCC1)C(c1cccs1)N(Cc1ccco1)C(=O)Cn1nnc(-c2cccs2)n1 (stereo unspecified) 23.1%
CNC(=O)c1ccsc1NC(=O)c1ccccc1 -28.3%
Cc1ccccc1C(=O)NC1CCN(Cc2nnnn2CCc2ccccc2)CC1 33.8%
CCOC(=O)CCc1c(C)nc2cc(-c3ccc(F)cc3)[nH]n2c1=O 22.2%
O=C(CCNS(=O)(=O)c1cccc2nsnc12)Nc1ccc2c(c1)OCCO2 23.2%
Cn1c(CCNC(=O)c2ccco2)nc2cc(NC(=O)C3CCCCC3)ccc21 0.497%
Cc1ccc(OCCC(=O)OCC(=O)C(C)(C)C)cc1 27.5%
O=C(O)c1ccc2c(c1)C(=O)N(c1ccc(Cl)cn1)C2=O 29.8%
COc1cccc(/C=N/n2c(-c3ccco3)nc3ccccc3c2=O)c1 -6.01%
